The list is not random: actives were taken first. Their share in the collection is about 21%.
AMA1-RON2 inh = disrupts binding of P. falciparum AMA1 to RON2 | AlphaScreen AMA1-biotinylated RON2 peptide binding | AID 720542 | 0.2% of 360,000 active | Potency, µM (highest dose often 58.2 µM), for the others: at the highest dose activity change, negative = inhibition, actives largely listed as inhibitors;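 note: potency is the fitted concentration of half-maximal effect; 0% = vehicle wells and -100% = peptide control; nearly all actives have a fitted effect of over 45% in size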
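AMA1 (3D7) with his tag at 25 nM final met compounds first, then biotinylated RON2 peptide at 25 nM; detection used donor plus acceptor beads, 10 µg/mL apiece, read by AlphaScreen after 30 min at room temperature.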
Shiga inhibitor = inhibitors of Shiga toxin in Vero cells; inhibition, % at 38.7 µM; Vero cells, Shiga toxin protein synthesis inhibition reporter; 9.2% of 290,000 active; in the data active = inhibition mostly above about 28%, no sharp cut-off; inactive = mostly below about 43%; note: 0% is about no effect
Pf growth 48h = inhibits P. falciparum growth in the first generation, 48 h. P. falciparum luciferase growth in erythrocytes, 48 h. Potency, µM (titrated, usually from 28.7 µM), for inactives: at the highest dose activity change, negative = inhibition, hits mostly inhibitors. 5.9% of 310,000 active; note: potency is the fitted concentration of half-maximal effect; % is set by controls: 0 for no effect and ±100 for the full control effect
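Luminescence readout; reporter = integrated firefly luciferase in P. falciparum. RBC culture at 2% hematocrit, 0.1% parasitemia final, 37 C/5% CO2; decreased signal taken as growth inhibition.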
CHX counter = affects cycloheximide protein synthesis inhibition readout, counter-screen; AID 2314; max response, %; cell reporter, cycloheximide protein synthesis inhibition counterscreen; 12% of 300,000 active; in the data active = max response mostly above about 13%, no sharp cut-off; inactive = mostly below about 14%; note: read at 38.3 µM for the half of the compounds with a filed dose; 0% is about no effect
HCV inhibitor = blocks hepatitis C virus; Huh7.5.1 HCVcc-Cre infection, luciferase reporter, 44 h; Potency, µM (titrated, usually from 41.8 µM), inactives show top-dose activity change, negative = inhibition, most hits filed as inhibitors; 3.4% of 340,000 active; AID 651820; note: potency is the fitted concentration of half-maximal effect; % is set by controls: 0 for no effect and ±100 for the full control effect
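1,000 cells/well; 4 h culture; + compound; + HCVcc-Cre (~0.5 moi); 44 h; luciferase substrate, RT 15 min; read 15 sec.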
Pf growth 96h = P. falciparum growth inhibition at 96 hours; AID 504834; P. falciparum luciferase reporter growth, 96 h; Potency, µM (titrated, usually from 28.7 µM), for the others: at the highest dose activity change, negative = inhibition, hits mostly inhibitors; 6.9% of 320,000 active; note: potency is the fitted concentration of half-maximal effect; % is set by controls: 0 for no effect and ±100 for the full control effect
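Two parasite generations (96 h, 37 C, 5% CO2) of compound exposure in infected erythrocytes (0.05% parasitemia, 2% hematocrit). Luciferase-reporter P. falciparum; decreased luminescence indicates inhibited growth, aimed at apicoplast-acting delayed death.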
The depositor's hits bear a star; ? = inconclusive; nt = not tested or not shown; + = active, no number; [ ] = another dose, or the depositor's remark. Unless noted, calls come from the whole dose curve; as a rule, active = well fitted curve in the direction sought with a large enough effect; inconclusive = small, poorly fitted or top-dose-only effect, or another doubt; inactive = no such curve, though single readings can be large; an effect the other way counts as inactive or inconclusive.

SMILES	AMA1-RON2 inh	Shiga inhibitor	Pf growth 48h	CHX counter	HCV inhibitor	Pf growth 96h
O=S(=O)(Cc1ccccc1)c1ccccc1-c1nnc(-c2ccccc2)o1	5%	-7	?	4	?	?
COc1ccc(CN2CCN(c3ncnc4scc(-c5ccc(F)cc5)c34)CC2)cc1	-6%	-3	?	-4	?	9.3µM*
O=C1CC(c2cccc(O)c2)Oc2ccccc21 (stereo not given)	-10%[11.6 µM]	nt	41%	nt	-18%	33%
Cc1nc2ccc(NS(=O)(=O)c3c(C)c(C)cc(C)c3C)cc2s1	1%	46	?	0	16µM*	-19%
CCn1nc(C)c(CN2CCC(n3nccc3NC(=O)Cc3ccccc3)CC2)c1C	0%	-14	-10%	1	nt	12µM*
CC(C)[C@H](NC(=O)CCCn1nnc2ccccc2c1=O)C(=O)O	-5%	17	34%	-2	1%	45%
COc1ccc(CNC(=O)c2ccccc2SCC(=O)NCc2ccco2)cc1	2%	nt	-7%	nt	12%	19%
Cc1ccc(/C=C/C(=O)c2ccc([N+](=O)[O-])o2)cc1	-3%	nt	?	nt	0.56µM*	-9%
CC1CN=C(N(C(=O)Nc2ccccc2)c2ccc(F)cc2)S1 (stereo not given)	-7%	21	nt	11	-1%	?
C=CCn1c(C)c(C(C)=O)c(N2CCN(C(c3ccccc3)c3ccccc3)CC2)nc1=S	-12%	10	?	1	?	?
COc1ccc(NC(=O)Nc2ccc3oc(C)nc3c2)cc1	-5%	67*	87%	30*	-4%	?
Cc1ccc(C(=O)NCC(=O)OCCCOC(=O)CNC(=O)c2ccc(C)cc2)cc1	1%	nt	6%	nt	14%	32%
COc1ccc(-c2cc(C(=O)Nc3ccc(S(=O)(=O)Nc4onc(C)c4C)cc3)c3ccccc3n2)cc1	-15%	2	12µM*	-3	35%	?
CCCCN(C)C(=O)CCC(=O)Nc1ccc2nc(N3CCOCC3)cc(C)c2c1	8%	20	23%	29*	?	?
COc1cc(C(C(=O)NCc2ccccc2)N(C(=O)c2snc(C(N)=O)c2N)C2CCCC2)cc(OC)c1OC (stereo not given)	-3%	-3	13µM*	-6	-18%	4.7µM*
NC(=O)c1ccc(NCC2CCCO2)c([N+](=O)[O-])c1 (stereo not given)	0%	10	28%	26	5%	-2%
CCCCC(=O)OCc1nc(N)nc(Nc2ccccc2C)n1	48%	+	0%	58*	-2%	-2%
Cc1cc2nc(-c3ccccc3)c(Cc3cccc(Cl)c3)n2c(C)c1Br	-15%	nt	nt	nt	nt	nt
Cc1nn(C)c(C)c1C(C)NC(=O)c1cc(COc2ccc(F)c(F)c2)on1 (stereo not given)	-8%	47*	-13%	33*	?	-14%
CC(=O)n1cc([C@@H]2C=C(C(=O)N3CCN(Cc4ccccc4)CC3)O[C@H](OCc3ccc(CO)cc3)C2)c2ccccc21	-16%	-5	0.93µM*	-1	?	3.3µM*
Cc1ccc(-c2nn(-c3ccccc3)cc2/C=N/NC(=O)c2ccncc2)o1	9%	58*	10%	65*	-20%	24%
Cc1cccc(COc2ccc(/C=N/NC(=O)c3nnn(-c4nonc4N)c3COc3ccc(F)cc3)cc2)c1	-10%	31	7%	16*	?	-1%
CCc1c(C)nc(N2CCN(c3ccc(OC)cc3)CC2)[nH]c1=O	-4%	7	2%	0	9%	0%
O=C(NNc1c(Cl)cccc1Cl)c1c(F)cccc1Cl	4%	-4	7%	-1	6%	?
COc1ccccc1Nc1nc(N)nc(CSC(=S)N2CCCCC2C)n1 (stereo not given)	9%[2.32 µM]	43*	?	43*	?	?
SMILES	AMA1-RON2 inh	Shiga inhibitor	Pf growth 48h	CHX counter	HCV inhibitor	Pf growth 96h
Cc1c(N2CCCCC2)[nH]c2ccccc12	-14%	nt	nt	nt	nt	nt
O=C(Nc1ccccc1)Nc1ccc(Br)cc1F	9%	110*	101%	31*	-10%	0.37µM*
CCN(CCn1cccn1)C(=O)c1cc(COc2ccccc2SC)on1	14%	94*	1%	65*	nt	19%
Cc1cc(N2CCCCCC2)n2nc(C)c(-c3ccccc3)c2n1	16%	-4	15%	-1	?	?
CCOc1ccc(-c2cc(CCCC(=O)NCc3cccnc3)no2)cc1	-1%	65*	22%	51*	?	7%
Cc1ccc(Nc2nnc(SCn3nnc4ccccc4c3=O)s2)cc1	-16%	116*	nt	31*	12%	18%
O=C(/C=C/c1ccc2c(c1)OCO2)NCc1ccco1	-26%	33	34%	25*	-5%	70%
COc1ccc(N2CCN(Cc3nc(N)nc(Nc4ccc(C)c(Cl)c4)n3)CC2)cc1	?	-13	?	-1	10µM*	nt
Cn1cccc1C(=O)C(=O)Nc1ccccc1	4%	91*	211%	43*	5%	111%
CCOC(=O)C1=C(Cc2ccc(F)cc2)C(=O)c2ccccc2C1=O	-28%	4	nt	3	7.9µM*	8.3µM*
COc1cc(/C=N/Nc2nc(C)cc(C)n2)ccc1O	121%	nt	nt	nt	nt	nt
CC(=O)Nc1cc(-c2ccccc2N(C)C)cn2c(-c3cccc(C(F)(F)F)c3)cnc12	-19%	nt	nt	nt	nt	nt
Cc1[nH]c2ccccc2c1SCCNC(=O)c1ccc(S(=O)(=O)N2CCCC2)cc1	-12%	-10	?	-6	?	13µM*
Cn1c(O)c(N=NC(=S)Nc2ccccc2F)c2cc(S(=O)(=O)N3CCOCC3)ccc21	72%	2	?	1	?	?
C=C(C)CN1CCN(S(=O)(=O)c2ccc(C)c(N(C)S(=O)(=O)c3ccc(C)cc3)c2C)CC1	-24%	-4	10µM*	-2	?	-18%
CCC1(CCC(C)C)SC(N)=NC1=O (stereo not given)	-18%	nt	nt	nt	29%	nt
CCOC(=O)C(CN1CCCC1)c1ccccc1 (stereo not given)	5%	nt	-30%	nt	16%	74%
COC(=O)c1ccc2nc(-c3ccc(C#N)cc3)c(Cc3cccc(F)c3)n2c1	-4%	nt	nt	nt	nt	nt
O=C(COC(=O)c1cc(-c2ccccn2)nc2ccccc12)Nc1ncc(C(F)(F)F)cc1Cl	7%	17	66%	6	1%	148%
Cc1ccc(N=Cc2cccc(O)c2O)c(C)c1	nt	37*	?	25	nt	12µM*

Compound activity from PubChem BioAssay.
